One sequence from paper PMC7862700, “An all-to-all approach to the identification of sequence-specific readers for epigenetic DNA modifications on cytosine” can be followed below.

What all share (assay): DAPPL (digital affinity profiling via proximity ligation, sequencing); 10 mM Tris-HCl pH 7.5, 50 mM NaCl, 1 mM DTT, 4% glycerol, room temperature, 30 min; GST-TFs on glutathione beads, 16-mer random dsDNA library, 0.1% formaldehyde crosslink after washing; high values mean tight binding
The target in one experiment is T1, FEV (Homo sapiens, UniProt Q99581 1-238).
T1 sequence: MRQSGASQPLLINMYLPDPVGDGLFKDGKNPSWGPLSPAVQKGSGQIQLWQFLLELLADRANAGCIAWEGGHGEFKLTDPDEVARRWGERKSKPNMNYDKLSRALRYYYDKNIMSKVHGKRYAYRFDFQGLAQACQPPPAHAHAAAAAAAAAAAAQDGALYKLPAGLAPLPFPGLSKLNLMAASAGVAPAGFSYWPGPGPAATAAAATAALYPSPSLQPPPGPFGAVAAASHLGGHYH
The following applies: protein: recombinant; tags: N-terminal GST; dsDNA, one strand shown. Put shortly:
(§1)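 Human transcription factors were made in yeast as GST fusions, captured on glutathione beads and barcoded with DNA. With a tag-only sample included, the pool was incubated with 200 nmole of a random double-stranded 16-mer DNA library in Tris/NaCl/DTT/glycerol buffer at room temperature for 30 min, then crosslinked with 0.1% formaldehyde after washing, ligated by proximity, amplified and sequenced. For binding signal, each hexamer's read frequency for a factor is divided by its frequency for the tag-only sample.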

The target of the next experiment is ETV5 (Homo sapiens, UniProt P41161 1-510). The following applies: protein: recombinant; tags: N-terminal GST; dsDNA, one strand shown. Put shortly:
as §1

A further experiment concerns the target HSF1 (Homo sapiens, UniProt Q00613 1-529). The conditions noted are these: protein: recombinant; tags: N-terminal GST; chain copies: 3; dsDNA, one strand shown. Put shortly:
as §1

In another experiment the target is T2, SPIC (Homo sapiens, UniProt Q8N5J4 1-248).
T2 sequence: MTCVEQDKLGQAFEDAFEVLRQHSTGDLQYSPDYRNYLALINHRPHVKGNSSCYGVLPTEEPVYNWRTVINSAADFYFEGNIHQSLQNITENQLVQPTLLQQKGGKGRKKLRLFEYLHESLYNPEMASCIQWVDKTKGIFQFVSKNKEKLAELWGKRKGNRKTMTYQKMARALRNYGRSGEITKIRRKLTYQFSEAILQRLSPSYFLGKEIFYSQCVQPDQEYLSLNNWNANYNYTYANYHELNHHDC
The following applies: protein: recombinant; tags: N-terminal GST; dsDNA, one strand shown. Put shortly: as §1

The target of the next experiment is ELF4 (Homo sapiens, UniProt Q99607 1-663). The following applies: protein: recombinant; tags: N-terminal GST; dsDNA, one strand shown. Put shortly:
as §1

The target in another experiment is T3, ELK4 (Homo sapiens, UniProt P28324-2 1-405).
T3 sequence: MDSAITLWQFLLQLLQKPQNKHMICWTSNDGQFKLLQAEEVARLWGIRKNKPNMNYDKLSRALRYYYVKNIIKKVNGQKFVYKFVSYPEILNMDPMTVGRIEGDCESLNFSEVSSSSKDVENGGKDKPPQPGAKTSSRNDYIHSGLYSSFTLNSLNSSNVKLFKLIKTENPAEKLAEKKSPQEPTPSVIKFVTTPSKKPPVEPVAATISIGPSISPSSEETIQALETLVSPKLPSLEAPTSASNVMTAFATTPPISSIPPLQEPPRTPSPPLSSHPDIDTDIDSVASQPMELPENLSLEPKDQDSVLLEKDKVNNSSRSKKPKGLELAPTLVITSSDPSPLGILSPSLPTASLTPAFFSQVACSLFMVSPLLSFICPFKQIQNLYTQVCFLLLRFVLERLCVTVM
The conditions noted are these: protein: recombinant; tags: N-terminal GST; dsDNA, one strand shown. Put shortly:
as §1

For the next experiment, the target named is T4, ETV2 (Homo sapiens, UniProt O00321 1-342).
T4 sequence: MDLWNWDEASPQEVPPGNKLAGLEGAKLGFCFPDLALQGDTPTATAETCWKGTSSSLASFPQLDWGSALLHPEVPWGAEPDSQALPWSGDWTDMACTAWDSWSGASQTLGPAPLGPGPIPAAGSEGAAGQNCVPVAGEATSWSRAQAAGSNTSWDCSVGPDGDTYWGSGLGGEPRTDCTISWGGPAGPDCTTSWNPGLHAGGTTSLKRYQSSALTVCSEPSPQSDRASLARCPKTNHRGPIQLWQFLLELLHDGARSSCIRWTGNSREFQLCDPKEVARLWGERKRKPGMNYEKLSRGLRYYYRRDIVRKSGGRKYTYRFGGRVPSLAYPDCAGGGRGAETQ
The following applies: protein: recombinant; tags: N-terminal GST; dsDNA, one strand shown. Put shortly: as §1

The next experiment concerns the target T5, ELF3 (Homo sapiens, UniProt P78545 1-371).
T5 sequence: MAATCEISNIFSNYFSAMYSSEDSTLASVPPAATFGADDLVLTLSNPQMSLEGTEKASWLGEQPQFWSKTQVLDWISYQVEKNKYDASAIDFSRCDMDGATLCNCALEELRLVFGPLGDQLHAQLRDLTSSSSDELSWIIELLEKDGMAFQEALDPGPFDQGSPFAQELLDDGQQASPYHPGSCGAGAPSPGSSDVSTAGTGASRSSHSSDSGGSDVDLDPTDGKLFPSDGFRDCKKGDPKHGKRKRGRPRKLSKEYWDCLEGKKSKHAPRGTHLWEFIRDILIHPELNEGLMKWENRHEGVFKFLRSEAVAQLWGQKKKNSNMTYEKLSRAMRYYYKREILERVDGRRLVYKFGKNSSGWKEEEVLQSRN
The following applies: protein: recombinant; tags: N-terminal GST; dsDNA, one strand shown. Put shortly:
as §1

Another experiment addresses CRX (Homo sapiens, UniProt O43186 1-299). The conditions noted are these: protein: recombinant; tags: N-terminal GST; dsDNA, one strand shown. Put shortly:
as §1

The next experiment concerns the target ETV1 (Homo sapiens, UniProt P50549 1-477). The conditions noted are these: protein: recombinant; tags: N-terminal GST; dsDNA, one strand shown. The method, boiled down: as §1
In a further experiment the target is T6, ERF (Homo sapiens, UniProt P50548 1-548).
T6 sequence: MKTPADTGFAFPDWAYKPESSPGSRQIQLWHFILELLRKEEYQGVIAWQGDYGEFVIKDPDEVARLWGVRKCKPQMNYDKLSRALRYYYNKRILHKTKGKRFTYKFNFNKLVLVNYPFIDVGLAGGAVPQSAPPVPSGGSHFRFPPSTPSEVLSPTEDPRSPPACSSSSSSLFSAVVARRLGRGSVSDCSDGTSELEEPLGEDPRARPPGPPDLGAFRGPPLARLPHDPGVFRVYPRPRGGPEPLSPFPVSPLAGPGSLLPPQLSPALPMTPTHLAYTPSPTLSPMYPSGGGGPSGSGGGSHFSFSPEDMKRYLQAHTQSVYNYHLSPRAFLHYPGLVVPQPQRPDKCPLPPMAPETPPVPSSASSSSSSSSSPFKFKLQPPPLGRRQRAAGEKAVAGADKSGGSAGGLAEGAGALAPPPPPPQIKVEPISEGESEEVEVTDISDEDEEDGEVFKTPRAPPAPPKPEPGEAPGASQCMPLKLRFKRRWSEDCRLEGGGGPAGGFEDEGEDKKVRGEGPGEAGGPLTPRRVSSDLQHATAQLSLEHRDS
The conditions noted are these: protein: recombinant; tags: N-terminal GST; dsDNA, one strand shown. Put shortly: as §1

Another experiment deals with T7, ETV3L (Homo sapiens, UniProt Q6ZN32 1-361).
T7 sequence: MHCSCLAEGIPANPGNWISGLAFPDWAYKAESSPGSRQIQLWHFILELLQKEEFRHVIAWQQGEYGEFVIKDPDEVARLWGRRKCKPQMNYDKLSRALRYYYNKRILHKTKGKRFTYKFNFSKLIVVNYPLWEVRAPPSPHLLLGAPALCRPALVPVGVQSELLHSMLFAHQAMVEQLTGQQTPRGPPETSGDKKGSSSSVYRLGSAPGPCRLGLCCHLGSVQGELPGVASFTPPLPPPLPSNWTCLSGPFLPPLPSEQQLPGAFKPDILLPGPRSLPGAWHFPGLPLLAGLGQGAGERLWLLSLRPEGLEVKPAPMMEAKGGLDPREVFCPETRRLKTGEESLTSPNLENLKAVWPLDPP
The following applies: protein: recombinant; tags: N-terminal GST; dsDNA, one strand shown. Put shortly:
as §1

For a further experiment, the target named is T8, ETS2 (Homo sapiens, UniProt P15036 1-469).
T8 sequence: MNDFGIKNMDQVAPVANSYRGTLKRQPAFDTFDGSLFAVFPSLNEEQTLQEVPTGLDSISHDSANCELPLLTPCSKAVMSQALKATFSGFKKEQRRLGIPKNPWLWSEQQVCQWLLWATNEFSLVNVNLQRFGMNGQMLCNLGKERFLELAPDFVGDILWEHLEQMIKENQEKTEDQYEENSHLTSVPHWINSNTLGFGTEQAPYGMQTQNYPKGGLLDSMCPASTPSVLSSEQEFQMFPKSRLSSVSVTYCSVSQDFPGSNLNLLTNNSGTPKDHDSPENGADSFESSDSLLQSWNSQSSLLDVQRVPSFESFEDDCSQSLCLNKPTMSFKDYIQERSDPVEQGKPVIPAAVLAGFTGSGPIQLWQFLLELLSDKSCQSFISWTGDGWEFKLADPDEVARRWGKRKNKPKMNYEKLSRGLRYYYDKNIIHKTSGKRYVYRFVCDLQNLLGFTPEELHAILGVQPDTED
The following applies: protein: recombinant; tags: N-terminal GST; dsDNA, one strand shown. The method, boiled down: as §1

The target in another experiment is T9, SPDEF (Homo sapiens, UniProt O95238 1-335).
T9 sequence: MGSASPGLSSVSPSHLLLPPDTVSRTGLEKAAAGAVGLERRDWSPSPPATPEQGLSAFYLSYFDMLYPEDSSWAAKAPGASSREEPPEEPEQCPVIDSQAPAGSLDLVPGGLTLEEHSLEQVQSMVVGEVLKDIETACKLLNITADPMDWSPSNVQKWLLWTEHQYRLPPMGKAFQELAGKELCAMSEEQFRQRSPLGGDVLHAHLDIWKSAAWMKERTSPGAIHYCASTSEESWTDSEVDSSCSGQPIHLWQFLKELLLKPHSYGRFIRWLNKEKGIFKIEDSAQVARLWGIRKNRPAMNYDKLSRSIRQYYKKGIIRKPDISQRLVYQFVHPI
The following applies: protein: recombinant; tags: N-terminal GST; dsDNA, one strand shown. The method, boiled down: as §1

Another experiment has as its target T10, ETV7 (Homo sapiens, UniProt Q9Y603 1-341).
T10 sequence: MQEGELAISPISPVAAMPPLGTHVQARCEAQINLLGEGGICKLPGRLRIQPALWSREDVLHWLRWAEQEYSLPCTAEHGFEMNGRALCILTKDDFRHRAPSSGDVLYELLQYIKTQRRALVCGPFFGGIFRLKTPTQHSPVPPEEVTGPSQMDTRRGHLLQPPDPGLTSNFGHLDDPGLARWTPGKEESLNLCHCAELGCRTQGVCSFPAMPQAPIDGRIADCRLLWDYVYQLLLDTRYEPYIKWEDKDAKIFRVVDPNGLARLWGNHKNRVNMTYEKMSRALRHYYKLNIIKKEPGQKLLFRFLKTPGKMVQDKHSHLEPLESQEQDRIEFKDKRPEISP
The following applies: protein: recombinant; tags: N-terminal GST; dsDNA, one strand shown. Put shortly: as §1

A further experiment deals with T11, ELF5 (Homo sapiens, UniProt Q9UKW6-2 1-255).
T11 sequence: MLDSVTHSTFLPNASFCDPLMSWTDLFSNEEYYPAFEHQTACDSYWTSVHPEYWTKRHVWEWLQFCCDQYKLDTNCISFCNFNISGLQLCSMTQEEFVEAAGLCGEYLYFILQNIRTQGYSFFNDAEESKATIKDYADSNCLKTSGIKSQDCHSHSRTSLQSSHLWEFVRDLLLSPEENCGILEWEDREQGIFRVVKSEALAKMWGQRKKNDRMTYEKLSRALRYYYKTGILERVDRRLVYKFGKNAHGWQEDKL
The following applies: protein: recombinant; tags: N-terminal GST; dsDNA, one strand shown. Put shortly:
as §1

Another experiment concerns the target T12, ETV3 (Homo sapiens, UniProt P41162-2 1-143).
T12 sequence: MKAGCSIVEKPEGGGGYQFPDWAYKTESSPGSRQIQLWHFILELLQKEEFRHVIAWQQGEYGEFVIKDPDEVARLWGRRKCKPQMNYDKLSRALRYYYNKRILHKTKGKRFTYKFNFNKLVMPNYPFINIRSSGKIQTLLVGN
The following applies: protein: recombinant; tags: N-terminal GST; dsDNA, one strand shown. Put shortly: as §1

The next experiment deals with ETV6 (Homo sapiens, UniProt P41212 1-452). The conditions noted are these: protein: recombinant; tags: N-terminal GST; dsDNA, one strand shown. The method, boiled down:
as §1

ELF4, sequence (Q99607 whole entry): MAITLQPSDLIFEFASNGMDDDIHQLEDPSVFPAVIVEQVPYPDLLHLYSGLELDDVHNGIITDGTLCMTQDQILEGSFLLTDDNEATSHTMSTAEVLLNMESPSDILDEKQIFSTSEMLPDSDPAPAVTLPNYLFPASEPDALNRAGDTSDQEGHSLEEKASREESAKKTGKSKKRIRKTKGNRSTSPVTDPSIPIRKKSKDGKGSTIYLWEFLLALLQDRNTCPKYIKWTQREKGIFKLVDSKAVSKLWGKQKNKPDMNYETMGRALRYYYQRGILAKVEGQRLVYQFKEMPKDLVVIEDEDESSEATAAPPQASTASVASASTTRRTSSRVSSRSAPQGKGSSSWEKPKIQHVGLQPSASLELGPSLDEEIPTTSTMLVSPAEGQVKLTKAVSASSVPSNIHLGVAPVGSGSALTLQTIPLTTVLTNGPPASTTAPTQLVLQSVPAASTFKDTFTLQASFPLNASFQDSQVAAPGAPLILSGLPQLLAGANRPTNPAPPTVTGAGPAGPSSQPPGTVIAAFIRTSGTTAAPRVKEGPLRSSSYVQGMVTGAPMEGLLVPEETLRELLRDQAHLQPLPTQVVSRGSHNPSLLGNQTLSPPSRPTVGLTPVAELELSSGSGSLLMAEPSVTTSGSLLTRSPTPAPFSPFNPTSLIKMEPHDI
ETV5, sequence (P41161 whole entry): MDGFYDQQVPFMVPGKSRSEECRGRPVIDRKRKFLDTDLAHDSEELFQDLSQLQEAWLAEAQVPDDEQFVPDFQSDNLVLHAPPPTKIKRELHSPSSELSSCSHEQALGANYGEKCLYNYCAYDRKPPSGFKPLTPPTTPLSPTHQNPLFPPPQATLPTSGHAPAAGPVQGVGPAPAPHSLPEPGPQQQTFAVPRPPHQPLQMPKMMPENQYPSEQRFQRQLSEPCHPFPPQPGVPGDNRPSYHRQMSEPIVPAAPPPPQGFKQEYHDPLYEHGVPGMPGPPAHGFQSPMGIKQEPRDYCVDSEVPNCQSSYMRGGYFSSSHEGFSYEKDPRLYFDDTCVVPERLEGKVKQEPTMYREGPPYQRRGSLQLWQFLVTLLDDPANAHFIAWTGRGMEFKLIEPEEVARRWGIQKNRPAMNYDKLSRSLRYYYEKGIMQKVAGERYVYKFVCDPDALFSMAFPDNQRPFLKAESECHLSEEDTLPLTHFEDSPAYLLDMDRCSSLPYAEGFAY
HSF1, sequence (Q00613 whole entry): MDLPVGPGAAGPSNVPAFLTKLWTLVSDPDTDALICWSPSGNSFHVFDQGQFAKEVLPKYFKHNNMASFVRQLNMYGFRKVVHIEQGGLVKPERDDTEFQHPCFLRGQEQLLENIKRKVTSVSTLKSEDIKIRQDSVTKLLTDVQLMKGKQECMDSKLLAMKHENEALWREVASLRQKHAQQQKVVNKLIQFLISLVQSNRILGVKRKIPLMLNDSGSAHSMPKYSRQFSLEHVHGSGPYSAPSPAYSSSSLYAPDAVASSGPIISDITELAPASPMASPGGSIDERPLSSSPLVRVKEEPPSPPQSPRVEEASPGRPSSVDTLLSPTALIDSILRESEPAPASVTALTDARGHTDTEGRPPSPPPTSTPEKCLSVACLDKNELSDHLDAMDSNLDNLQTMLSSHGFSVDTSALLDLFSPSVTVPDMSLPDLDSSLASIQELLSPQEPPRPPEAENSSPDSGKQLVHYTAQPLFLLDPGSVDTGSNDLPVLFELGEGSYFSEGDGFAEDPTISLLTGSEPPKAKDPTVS
ETV1, sequence (P50549 whole entry): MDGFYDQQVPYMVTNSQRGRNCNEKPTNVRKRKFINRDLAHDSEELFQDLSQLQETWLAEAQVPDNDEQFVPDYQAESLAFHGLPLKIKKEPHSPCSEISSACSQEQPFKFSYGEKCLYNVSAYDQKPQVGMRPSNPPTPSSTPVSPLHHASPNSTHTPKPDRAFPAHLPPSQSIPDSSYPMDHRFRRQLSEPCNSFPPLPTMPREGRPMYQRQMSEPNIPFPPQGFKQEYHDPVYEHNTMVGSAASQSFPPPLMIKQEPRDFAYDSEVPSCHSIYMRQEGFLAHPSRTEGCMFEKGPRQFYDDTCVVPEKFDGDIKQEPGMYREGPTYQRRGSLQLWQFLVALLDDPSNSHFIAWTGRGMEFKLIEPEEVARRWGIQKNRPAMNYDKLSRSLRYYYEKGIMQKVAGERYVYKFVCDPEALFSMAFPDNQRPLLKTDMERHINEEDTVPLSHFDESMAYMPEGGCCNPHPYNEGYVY
ETV6, sequence (P41212 whole entry): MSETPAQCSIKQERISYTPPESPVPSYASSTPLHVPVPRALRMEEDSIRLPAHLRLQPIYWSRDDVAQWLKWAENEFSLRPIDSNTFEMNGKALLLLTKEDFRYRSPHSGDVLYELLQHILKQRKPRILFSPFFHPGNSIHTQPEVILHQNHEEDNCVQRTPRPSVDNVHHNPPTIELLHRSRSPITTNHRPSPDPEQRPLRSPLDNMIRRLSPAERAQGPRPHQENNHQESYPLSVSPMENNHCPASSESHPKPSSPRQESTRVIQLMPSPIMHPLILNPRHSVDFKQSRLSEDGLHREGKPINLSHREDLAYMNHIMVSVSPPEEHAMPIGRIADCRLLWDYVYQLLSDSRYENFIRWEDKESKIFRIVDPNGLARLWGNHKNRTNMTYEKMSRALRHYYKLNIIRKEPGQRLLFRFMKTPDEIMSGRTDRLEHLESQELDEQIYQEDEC
CRX, sequence (O43186 whole entry): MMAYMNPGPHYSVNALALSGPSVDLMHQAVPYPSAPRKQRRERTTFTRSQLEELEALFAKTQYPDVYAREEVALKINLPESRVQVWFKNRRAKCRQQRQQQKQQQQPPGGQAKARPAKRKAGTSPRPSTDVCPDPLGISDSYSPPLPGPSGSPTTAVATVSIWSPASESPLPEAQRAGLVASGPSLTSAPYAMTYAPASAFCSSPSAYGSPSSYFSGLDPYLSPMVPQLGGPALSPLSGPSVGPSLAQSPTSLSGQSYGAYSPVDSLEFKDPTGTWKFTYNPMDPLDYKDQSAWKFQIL

Turning to ATGATG, the binding signal in the experiment with FEV is 1.27 fold enrichment (6-mer frequency, TF over GST control); in the experiment with ETV5, 1.33 fold enrichment (6-mer frequency, TF over GST control); with HSF1 it was 1.24 fold enrichment (6-mer frequency, TF over GST control); with SPIC, 1.35 fold enrichment (6-mer frequency, TF over GST control); in the experiment with ELF4 it was 1.37 fold enrichment (6-mer frequency, TF over GST control); in the experiment with ELK4, 1.38 fold enrichment (6-mer frequency, TF over GST control). The binding signal with ETV2 was 1.47 fold enrichment (6-mer frequency, TF over GST control); in the experiment with ELF3 it was 1.38 fold enrichment (6-mer frequency, TF over GST control); with CRX it was 1.21 fold enrichment (6-mer frequency, TF over GST control); with ETV1, 1.24 fold enrichment (6-mer frequency, TF over GST control); in the experiment with ERF it was 1.27 fold enrichment (6-mer frequency, TF over GST control); with ETV3L, 1.41 fold enrichment (6-mer frequency, TF over GST control). The binding signal in the experiment with ETS2 was 1.27 fold enrichment (6-mer frequency, TF over GST control); with SPDEF it was 1.22 fold enrichment (6-mer frequency, TF over GST control); with ETV7 it was 1.43 fold enrichment (6-mer frequency, TF over GST control); in the experiment with ELF5, 1.25 fold enrichment (6-mer frequency, TF over GST control); with ETV3, 1.43 fold enrichment (6-mer frequency, TF over GST control); in the experiment with ETV6 it was 1.38 fold enrichment (6-mer frequency, TF over GST control).
